Compound activity as filed in PubChem.
HT1080 IDH1KD tx: HT-1080 IDH1 knockdown cell toxicity (counter line). Potency, µM (highest dose often 46.1 µM), without a hit: top-dose activity, negative = toxicity, most hits filed as cytotoxic. AID 686971. HT-1080 IDH1 knockdown viability, ATP luminescence, 48 h. actives 2% (n = 360,000);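 further: potency means the concentration at half of the fitted maximal effect; 0% = DMSO wells and -100% = cell-free medium wells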
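% activity derives from luminescence (CellTiter-Glo), normalised to DMSO and no-cell wells. HT-1080-IDH1KD cells, 750/well, had 48 h compound exposure at 37 °C.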
HT1080NT lethal: kills 2HG-producing HT-1080-NT fibrosarcoma cells. HT-1080-NT fibrosarcoma viability, CellTiter-Glo ATP luminescence, 48 h. actives 1.6% (n = 360,000). Potency, µM (series often up to 46.1 µM), without a hit: at the top dose activity, negative = less viability, most hits filed as cytotoxic;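 further: NT is the 2HG producing partner of a matched IDH1 knockdown line; potency means the concentration at half of the fitted maximal effect; 0% = DMSO-treated cells and -100% = media-only wells without cells; nearly all actives have a fitted effect of over 55% in size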
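750 cells/well, RPMI + 5% FBS; 2 h settle, compound pin-transfer, 48 h at 37 degrees C. CellTiter-Glo 10 min RT, luminescence. Normalized to DMSO and media-only wells.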
uPA surface inh: inhibitors of cell surface uPA generation | cell surface uPA generation assay, qHTS | Potency, µM (top dose mostly 38.3 µM), for the others: top-dose activity change, negative = inhibition, hits mostly inhibitors | actives 0.31% (n = 330,000) | AID 540303; active means well fitted inhibition curve with a large enough effect; inconclusive means small, poorly fitted or top-dose-only effect; inactive means no such curve, though single readings can be large or run the other way; tested in mouse RAW 264.7 cells; further: potency means the concentration at half of the fitted maximal effect; nearly all actives have a fitted effect of over 55% in size
DT40 TDP1 no CPT: qHTS for Inhibitors of human tyrosyl-DNA phosphodiesterase 1 (TDP1): qHTS in cells in absence of CPT | DT40 Tdp1-/- hTDP1 cells, no CPT, ATP luminescence, 48 h | Potency, µM (doses to about 46.2 µM), inactives show at the highest dose activity change, negative = growth inhibition, most hits filed as inhibitors | actives 15% (n = 420,000) | AID 686978, 2013; further: potency means the concentration at half of the fitted maximal effect; nearly all actives have a fitted effect of over 55% in size
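Stably hTDP1-transfected Tdp1-null chicken DT40 cells were treated with library compounds minus camptothecin and grown for at least 48 hr at 37 °C, after which cellular ATP was quantified by luminescence.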
DT40 TDP1 CPT: DT40-hTDP1 cell growth loss with CPT; chicken DT40 Tdp1-/-;hTDP1 cells + 20 nM CPT, ATP luminescence, 48 h; Potency, µM (series often up to 46.2 µM), inactives show at the top dose activity change, negative = growth inhibition, usual class: inhibitors; actives 12% (n = 420,000); further: potency means the concentration at half of the fitted maximal effect; nearly all actives have a fitted effect of over 55% in size
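Cell growth measured by CellTiter-Glo luminescence after a minimum 48 h, 37 C compound exposure with 20 nM CPT in Tdp1-knockout DT40 cells stably expressing hTDP1, seeded 400/well; qHTS titration format.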
IL-1B inflam inh: blocks inflammasome-driven IL-1 beta release | THP-1 LPS/ATP IL-1B secretion, AlphaLISA, 16 h; active compounds read low | activity change, % at 57.5 µM | actives 4.7% (n = 360,000); in the data active means activity change below about -50%; inconclusive means mostly about -30% to -49%
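THP-1 cells pretreated 1 hr with compounds (up to 57.5 uM final), then stimulated with LPS (250 ng/mL final) plus ATP (1.25 mM final); secreted IL-1B measured by AlphaLISA after 16 hr, decreased signal indicating inhibition.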
An asterisk follows results filed as active; [ ] = another dose, or the depositor's remark. Most compounds without a hit are left out; they make up all but 19% or so of the library. Unless noted, the call rests on the fitted dose curve; in most records, active means well fitted curve in the direction sought with a large enough effect; inconclusive means small, poorly fitted or top-dose-only effect, or another doubt; inactive means no such curve, though single readings can be large; an effect the other way counts as inactive or inconclusive. Unless noted, on the % scale 0 is the no-effect control and ±100 the full control effect.

What do the screens show for `COc1ccc(/C=C2/N=C3CCCCCN3C2=O)cc1`?
HT1080 IDH1KD tx: -5%; HT1080NT lethal: 16%; uPA surface inh: -1%; DT40 TDP1 no CPT: -23%; DT40 TDP1 CPT: 23%; IL-1B inflam inh: -24

Results for CC(C)CC(NS(=O)(=O)OCC(Cl)(Cl)Cl)c1ccccc1 (configuration not stated) ?
HT1080 IDH1KD tx: -26%; HT1080NT lethal: inconclusive; uPA surface inh: 6%; DT40 TDP1 no CPT: 16µM*; DT40 TDP1 CPT: inconclusive; IL-1B inflam inh: -20

Results for O=C(Nc1ccc2c(c1)OCO2)c1cc(C2CCCN(C(=O)CCc3ccccc3)C2)on1 (configuration not stated) ?
HT1080 IDH1KD tx: inconclusive; HT1080NT lethal: -29%; DT40 TDP1 no CPT: inconclusive; DT40 TDP1 CPT: 21µM*; IL-1B inflam inh: -3

How did CCN1CCCC1CNC(=O)c1ccccc1Cl (configuration not stated) do in these assays?
HT1080 IDH1KD tx: 0%[9.24 µM]; HT1080NT lethal: -2%; uPA surface inh: 4%; DT40 TDP1 no CPT: 2%; DT40 TDP1 CPT: -12%; IL-1B inflam inh: -2

How did CSC1=NC(C(Cl)(Cl)Cl)N=C(c2ccc(C)cc2)N1 (configuration not stated) do in these assays?
HT1080 IDH1KD tx: 0.65µM*; HT1080NT lethal: 0.37µM*; uPA surface inh: -10%; DT40 TDP1 no CPT: 0.58µM*; DT40 TDP1 CPT: 0.82µM*; IL-1B inflam inh: 30

Results for CCCCn1c(=O)[nH]c(=O)c2c1nc(-c1cc(Br)ccc1OC)n2C ?
HT1080 IDH1KD tx: 2%; HT1080NT lethal: 2%; uPA surface inh: -1%; DT40 TDP1 no CPT: inconclusive; DT40 TDP1 CPT: -2%; IL-1B inflam inh: 31

Results for CC(C)c1ccc(NC(=O)CN2C(=O)COc3ccc(S(=O)(=O)N4CCCCCC4)cc32)cc1 ?
DT40 TDP1 no CPT: 3.7µM*; DT40 TDP1 CPT: 2.6µM*

What do the screens show for `CCCCn1c(N)c(N(CCOC)C(=O)COc2ccc(Cl)cc2)c(=O)[nH]c1=O`?
HT1080 IDH1KD tx: 1%; HT1080NT lethal: 5%; uPA surface inh: 5%; DT40 TDP1 no CPT: 10%; DT40 TDP1 CPT: -3%; IL-1B inflam inh: 3

How did Cc1ccc(-c2cc(-c3ccccc3)c(C#N)c(N)n2)o1 do in these assays?
HT1080 IDH1KD tx: -8%; HT1080NT lethal: -1%; uPA surface inh: -8%; DT40 TDP1 no CPT: 15µM*; DT40 TDP1 CPT: 23µM*; IL-1B inflam inh: 0

What do the screens show for `COc1ccccc1Nc1nn2c(=O)c3ccc(C(=O)NCc4cccs4)cc3nc2s1`?
DT40 TDP1 no CPT: 16µM*; DT40 TDP1 CPT: 13µM*

What do the screens show for `O=C(c1ccc(CS(=O)Cc2ccc(Cl)cc2)o1)N1CCN(c2ccccn2)CC1` (configuration not stated)?
HT1080 IDH1KD tx: -10%; HT1080NT lethal: -1%; uPA surface inh: 4%; DT40 TDP1 no CPT: inconclusive; DT40 TDP1 CPT: inconclusive; IL-1B inflam inh: -62*

What do the screens show for `CCOC1=C2[C@H](c3ccccc3F)N(S(=O)(=O)c3ccc(C)cc3)C[C@H]2n2c(=O)n(-c3ccccc3)c(=O)n2C1`?
HT1080 IDH1KD tx: 20%; HT1080NT lethal: 13%; DT40 TDP1 no CPT: -8%; DT40 TDP1 CPT: -16%; IL-1B inflam inh: -12

Results for COc1ccc(CCn2c(=N)c(C(=O)N3CCN(C)CC3)cc3c(=O)n4ccccc4nc32)cc1 ?
HT1080 IDH1KD tx: 0%; HT1080NT lethal: -2%; uPA surface inh: -5%; DT40 TDP1 no CPT: -24%; DT40 TDP1 CPT: inconclusive; IL-1B inflam inh: -54*

How did Cc1ccc(S(=O)(=O)N2CCCCC2CCNC(=O)C(=O)NCc2ccccc2)cc1 (configuration not stated) do in these assays?
HT1080 IDH1KD tx: 6.5µM*; HT1080NT lethal: 7.3µM*; uPA surface inh: 8.9µM*; DT40 TDP1 no CPT: 2.9µM*; DT40 TDP1 CPT: 3.3µM*; IL-1B inflam inh: -1

What do the screens show for `O=C(CCc1ccccc1)N1CCN(S(=O)(=O)c2cccs2)CC1`?
HT1080 IDH1KD tx: -2%; HT1080NT lethal: 0%; uPA surface inh: 7%; DT40 TDP1 no CPT: -18%; DT40 TDP1 CPT: 3%; IL-1B inflam inh: -6

What do the screens show for `CC(C)CCC(O)(c1ccccc1)C(CN1CCOCC1)c1ccccc1` (configuration not stated)?
HT1080 IDH1KD tx: inconclusive; HT1080NT lethal: inconclusive; uPA surface inh: 3%; DT40 TDP1 no CPT: 16µM*; DT40 TDP1 CPT: 18µM*; IL-1B inflam inh: inconclusive

Results for O=C(COc1ccccc1C(=O)Nc1ccccc1)Nc1ccc2ccccc2c1 ?
HT1080 IDH1KD tx: -9%; HT1080NT lethal: -18%; DT40 TDP1 no CPT: 20µM*; DT40 TDP1 CPT: inconclusive

How did Cc1ccc2cc3cc(C(=O)NCc4ccc5c(c4)OCO5)oc3nc2c1 do in these assays?
HT1080 IDH1KD tx: -11%; HT1080NT lethal: -4%; uPA surface inh: 4%; DT40 TDP1 no CPT: -22%; DT40 TDP1 CPT: -1%; IL-1B inflam inh: -15

How did Cc1cccc(C)c1NC(=O)COc1ccc2c(C)c(Cc3ccccc3)c(=O)oc2c1 do in these assays?
HT1080 IDH1KD tx: 6%; HT1080NT lethal: 10%; uPA surface inh: -1%; DT40 TDP1 no CPT: 12µM*; DT40 TDP1 CPT: inconclusive; IL-1B inflam inh: 2

How did Cc1ccc(Cn2c(C)c(C(=O)NCc3cccs3)sc2=O)cc1 do in these assays?
HT1080 IDH1KD tx: -1%; HT1080NT lethal: 5%; DT40 TDP1 no CPT: -30%; DT40 TDP1 CPT: inconclusive; IL-1B inflam inh: inconclusive

What do the screens show for `Cc1cc(NC(=O)c2cc(-c3ccc(C)c(C)c3)nc3ccccc23)no1`?
HT1080 IDH1KD tx: -22%; HT1080NT lethal: 3%; uPA surface inh: 0%; DT40 TDP1 no CPT: 10µM*; DT40 TDP1 CPT: 12µM*; IL-1B inflam inh: 15

Results for CN(C)c1ccc(/C=C/c2c([N+](=O)[O-])c(=O)n(C)c(=O)n2C)cc1 ?
HT1080 IDH1KD tx: -1%; HT1080NT lethal: -3%; uPA surface inh: inconclusive; DT40 TDP1 no CPT: 1%; DT40 TDP1 CPT: 2%; IL-1B inflam inh: -1

What do the screens show for `O=C(NN1CCOCC1)c1cc(-c2ccc(Br)s2)nc2ccccc12`?
HT1080 IDH1KD tx: 12%; HT1080NT lethal: 5%; uPA surface inh: 12%; DT40 TDP1 no CPT: inconclusive; DT40 TDP1 CPT: inconclusive; IL-1B inflam inh: 12

Results for CCN(CC)c1ccc(C(=O)OCc2cc(=O)oc3cc(O)ccc23)cc1 ?
HT1080 IDH1KD tx: inconclusive; HT1080NT lethal: inconclusive; uPA surface inh: 2%; DT40 TDP1 no CPT: 16µM*; DT40 TDP1 CPT: inconclusive; IL-1B inflam inh: 54
